A short description of experiment [1]: inhibitors of TNFa-induced NFkB p65 translocation, primary screen, imaging, HUVEC, MLSMR starter and 10KST1 sets (AID 438;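 active = inhibition above 20% together with a positive visual image hit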;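 note: compound added about 3h40 before a 20 min TNFalpha stimulation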;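 for inhibition: signal is the nuclear over cytoplasmic p65 intensity ratio per well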). As to conditions: HUVEC TNFa-induced p65 nuclear translocation; cell count: measured here: nuclei count (cytotoxicity indicator), at 2.08 µM; inhibition: at 2 µM, stronger effect = higher value, 0% TNFa-plus-vehicle, 100% no-TNFa wells.
A short description of experiment [2]: inhibitors of mutant huntingtin aggregation, primary screen, imaging, exon1htt(103Q)mCFP cells, high-content imaging (AID 483;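 active = visual image review flags a hit and inhibition of aggregation exceeds 20%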;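 note: compound exposure lasted 3 days before fixation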;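 for nuclei count: percent of the per-plate median nuclei count of sample wells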). The settings on record: exon1htt(103Q)mCFP cell line, aggregate imaging, at 2 µM; inhibition of aggregation: stronger effect = higher value; nuclei count: measured here: cell count, toxicity.
Experiment [3] in a line: inhibitors of E-selectin induction by TNFa, primary screen, imaging, HUVEC, immunofluorescence, MLSMR starter and 10KST1 sets (AID 487;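 active = visually confirmed hit in the image check and inhibition above 20%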;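 for inhibition: signal is fraction of cell area covered by stained E-selectin grains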;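 for nuclei count: 100% = median nuclei count of all wells on the same plate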). As to conditions: HUVEC TNFalpha-induced E-selectin immunofluorescence imaging, at 2 µM; inhibition: stronger effect = higher value; nuclei count: measured here: cell number, toxicity.
For experiment [4], the target named is Voltage-gated potassium channel subunit beta-2 (Rattus norvegicus) (UniProt P62483). The experiment in a line: KvBeta enzyme negative modulators, primary screen, biochemical, NADPH fluorescence (AID 622;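 active = fluorescence slope higher than the sample average by over 3 SD, cut at about -0.22 in these data, passing the limit was not always enough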;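 note: slope of raw intensity against log time taken from 70 to 1610 s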). The settings on record: recombinant KvBeta, 4-cyanobenzaldehyde reduction, at 10 µM, stronger effect = higher value.
The target is the same in experiment [5]. The experiment in a line: KvBeta positive modulators, primary screen, biochemical, NADPH fluorescence (AID 623;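 active = NADPH fluorescence slope more negative than the mean of all samples by about 3 SD, 99.7% confidence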;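 note: fluorescence intensity change per second fitted from 20 to 320 s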). As to conditions: Recombinant KvBeta, NADPH fluorescence decrease slope, 10 min; at 10 µM; stronger effect = lower value.
For experiment [6], the target named is Alpha-2C adrenergic receptor (Homo sapiens) (UniProt P18825). Description: modulators of alpha2C/GIRK thallium flux, primary screen, cell-based, HEK293 alpha2C/GIRK1/2 (AID 624;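 active = fluorescence slope after compound addition differing from the mean of all screened samples at 99.7% confidence, in either direction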;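 note: slope of fluorescence ratio to pre-addition baseline per second over 15 to 24 s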). The settings on record: thallium flux BTC fluorescence, at 10 µM, actives lie on both sides.
Experiment [7] is described as follows: inhibitors of Sendai virus-induced IRF3 signaling, primary screen, TLR/RLR signaling modifier project, cell-based, Sendai virus stimulus, luciferase, 10K MLSCN set (AID 602276).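 Note: firefly luciferase from ISG56 promoter only with Renilla not read in this screen; 0% = Sendai virus plus DMSO and 100% = medium plus DMSO without virus.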 As to conditions: HEK293 RL24 IRF3 luciferase reporter, at 10 µM, stronger effect = higher value. On the technique in general: Reporter assays use an easily measured gene product as a stand-in for the process of interest.

A short description of experiment [8]: inhibitors of poly I:C-induced TLR3 signaling, primary screen, cell-based, poly I:C stimulus, luciferase, 10K MLSCN set (AID 602277;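 active = inhibition of the reporter signal at or above 50%; inactive = inhibition below 50%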). The settings on record: HEK293-TLR3 RL24 IRF3 luciferase reporter, at 10 µM, stronger effect = higher value.

The source made the active and inactive calls.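 Rule for the calls, unless noted: active = inhibition at or above 50% at 10 µM; inactive = inhibition below 50%.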

Alpha-2C adrenergic receptor (Homo sapiens), sequence (P18825 whole entry, looked up): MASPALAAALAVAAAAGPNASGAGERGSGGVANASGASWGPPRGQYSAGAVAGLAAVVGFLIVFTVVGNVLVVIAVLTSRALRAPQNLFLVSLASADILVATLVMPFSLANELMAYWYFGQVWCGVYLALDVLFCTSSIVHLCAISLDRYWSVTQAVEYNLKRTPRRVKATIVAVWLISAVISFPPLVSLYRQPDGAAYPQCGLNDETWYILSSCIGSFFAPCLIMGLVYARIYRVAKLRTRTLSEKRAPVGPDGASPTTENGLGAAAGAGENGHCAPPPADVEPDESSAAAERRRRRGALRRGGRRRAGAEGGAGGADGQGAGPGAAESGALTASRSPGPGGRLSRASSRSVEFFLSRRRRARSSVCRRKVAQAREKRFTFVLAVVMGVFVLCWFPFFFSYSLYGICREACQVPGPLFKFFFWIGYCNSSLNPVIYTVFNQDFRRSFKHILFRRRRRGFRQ
Voltage-gated potassium channel subunit beta-2 (Rattus norvegicus), sequence (P62483 whole entry, looked up): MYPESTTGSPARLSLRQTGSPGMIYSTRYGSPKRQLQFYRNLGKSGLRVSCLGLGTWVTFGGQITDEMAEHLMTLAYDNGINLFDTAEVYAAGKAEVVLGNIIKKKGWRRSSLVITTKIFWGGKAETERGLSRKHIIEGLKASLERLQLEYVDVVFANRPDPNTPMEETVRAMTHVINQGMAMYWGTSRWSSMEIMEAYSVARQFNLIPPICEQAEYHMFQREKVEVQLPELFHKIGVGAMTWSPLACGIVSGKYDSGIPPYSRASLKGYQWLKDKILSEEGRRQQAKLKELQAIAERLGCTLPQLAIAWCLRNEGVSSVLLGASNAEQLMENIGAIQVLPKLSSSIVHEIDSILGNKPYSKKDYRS

With `CCN(CC)S(=O)(=O)c1ccc2[nH]cc(C(=O)NCCC3=CCCCC3)c(=O)c2c1`, the cell count in experiment [1] amounted to 344. Besides, the inhibition (commonly the relative decrease from the control value, in per cent) in experiment [1] was 8.4% (inactive); in experiment [3], 96.3% (active); in experiment [7] it was 12% (inactive); in experiment [8] it was 6.76% (inactive). In experiment [2], the inhibition of aggregation was -4.1% (inactive). Besides, the nuclei count in experiment [2] is 71.6%; in experiment [3] it was 91%. Also, in experiment [4], the fluorescence slope is -0.498 (inactive). Besides, the NADPH fluorescence slope in experiment [5] was -4.6e-05 (inactive). Further, in experiment [6], the slope is 0.00467 (inactive).
As for `Cc1cc2nc(-c3ccco3)cc(C(F)(F)F)n2n1`, the cell count in experiment [1] amounted to 903. Further, the inhibition in experiment [1] was 3.5% (inactive); in experiment [3], -56.6% (inactive); in experiment [7], 10.1% (inactive); in experiment [8], 18.3% (inactive). Moreover, the inhibition of aggregation in experiment [2] is -18.7% (inactive). Also, the nuclei count in experiment [2] came to 104%; in experiment [3] it was 121%. Also, the fluorescence slope in experiment [4] was -0.578 (inactive). In experiment [5], the NADPH fluorescence slope was -1.8e-05 (inactive). Besides, the slope in experiment [6] was 0.00736 (inactive).
For `O=C(Nc1ccccc1C(=O)N1CCOCC1)C1COc2ccccc2O1` (centres undefined), the cell count in experiment [1] was 355. The inhibition in experiment [1] was 3.3% (inactive); in experiment [3] it was -70.1% (inactive); in experiment [7], 6.31% (inactive); in experiment [8] it was 11.6% (inactive). The inhibition of aggregation in experiment [2] is -5.7% (inactive). In addition, the figures for the nuclei count in experiment [2] and in experiment [3] were 105% and 123%, respectively. For the same compound, the fluorescence slope in experiment [4] was -0.437 (inactive). For the same compound, the NADPH fluorescence slope in experiment [5] was -1.5e-05 (inactive). The slope in experiment [6] is 0.00506 (inactive).
`FC(F)Oc1ccc(-c2csc(Cc3nnc4n3CCCCC4)n2)cc1`: in experiment [1], the cell count is 578. The inhibition in experiment [1] is -3.5% (inactive); in experiment [3], 84.7% (active); in experiment [7] it was -0.365% (inactive); in experiment [8], -11.8% (inactive). Moreover, the inhibition of aggregation in experiment [2] was -9% (inactive). For the same compound, the figures for the nuclei count in experiment [2] and in experiment [3] were 113% and 83.2%, respectively. Besides, in experiment [4], the fluorescence slope was -0.535 (inactive). Besides, the NADPH fluorescence slope in experiment [5] is 7.5e-06 (inactive). Further, the slope in experiment [6] was 0.00442 (inactive).
As to `Cc1ccc(-c2cc(C(F)(F)F)n3nc(C(=O)N4CCCC4)cc3n2)cc1`, the cell count in experiment [1] was found to be 336. In addition, the inhibition was 5.5% (inactive) in experiment [1], -148% (inactive) in experiment [3], -0.996% (inactive) in experiment [7] and -25.5% (inactive) in experiment [8]. Moreover, the inhibition of aggregation in experiment [2] was 13.3% (inactive). Further, the nuclei count worked out at 107% in experiment [2] and 127% in experiment [3]. Besides, in experiment [4], the fluorescence slope was -0.512 (inactive). Besides, the NADPH fluorescence slope in experiment [5] was -1.4e-05 (inactive). The slope in experiment [6] is 0.00691 (inactive).
In the case of `CCN1C(=O)Cc2cc(S(=O)(=O)N3CCOCC3)ccc21`, the cell count in experiment [1] amounted to 675. Besides, the inhibition is -2.9% (inactive) in experiment [1], -38.7% (inactive) in experiment [3], 2.07% (inactive) in experiment [7] and -4.25% (inactive) in experiment [8]. In experiment [2], the inhibition of aggregation is -11.1% (inactive). Besides, the nuclei count was 121% in experiment [2] and 98.4% in experiment [3]. Also, the fluorescence slope in experiment [4] was -0.435 (inactive). The NADPH fluorescence slope in experiment [5] was 2.6e-05 (inactive). Also, in experiment [6], the slope was 0.00585 (inactive).
For the compound `CCOc1ccccc1C(=O)NCc1ccc2c(c1)OCO2`, the cell count in experiment [1] is 414. Further, the inhibition in experiment [1] is 1.1% (inactive); in experiment [3], -18.7% (inactive); in experiment [7], 10.4% (inactive); in experiment [8], -6.17% (inactive). Besides, in experiment [2], the inhibition of aggregation was -12.2% (inactive). The nuclei count was determined as 98.8% in experiment [2] and 94.7% in experiment [3]. Besides, in experiment [4], the fluorescence slope is -0.388 (inactive). Further, the NADPH fluorescence slope in experiment [5] is -3.6e-05 (inactive). Further, the slope in experiment [6] was 0.00485 (inactive).
Take `O=S1(=O)C=C(Sc2nc3ccccc3s2)c2ccccc21`: the cell count in experiment [1] turned out to be 581. The inhibition in experiment [1] is -2.6% (inactive); in experiment [3], 121% (active); in experiment [7], 16.3% (inactive); in experiment [8], 84.8% (active). Further, the inhibition of aggregation in experiment [2] is -17.5% (inactive). The nuclei count worked out at 67.1% in experiment [2] and 72.2% in experiment [3]. For the same compound, in experiment [4], the fluorescence slope was -0.474 (inactive). Besides, the NADPH fluorescence slope in experiment [5] is 5.2e-06 (inactive). Besides, the slope in experiment [6] is 0.00662 (inactive).
On to `Cc1cc(C(=O)OCC(=O)N2c3ccccc3CC2C)c(C)o1` (centres undefined), for which the cell count in experiment [1] was found to be 733. Moreover, the inhibition in experiment [1] was -9.6% (inactive); in experiment [3], -49.5% (inactive); in experiment [7], -14.2% (inactive); in experiment [8] it was -2.49% (inactive). Further, the inhibition of aggregation in experiment [2] was 3.2% (inactive). Also, the nuclei count is 85.1% in experiment [2] and 111% in experiment [3]. Moreover, the fluorescence slope in experiment [4] is -0.425 (inactive). In experiment [5], the NADPH fluorescence slope was 2.6e-05 (inactive). For the same compound, the slope in experiment [6] is 0.00532 (inactive).

Values taken from PubChem BioAssay.
